Measurements taken from PubChem BioAssay AID588795 (National Center for Advancing Translational Sciences (NCATS), 2011).
Where “and” joins values, the source holds several entries; their conditions need not be identical. Equal entries are not always repeated. In all, about 390,000 compounds went through this assay and about 1,400 (0.36%) were called active. About 2% were inconclusive and are not listed. The full list was thinned out, with actives kept by preference. Values without a mark were called inactive. The call rests on the fitted dose curve; in most records, active means well fitted inhibition curve with a large enough effect; inconclusive means small, poorly fitted or top-dose-only effect; inactive means no such curve, though single readings can be large or run the other way.

Molecular target: Flap endonuclease 1 (Homo sapiens) (UniProt P39748)
Assay: qHTS Assay for the Inhibitors of Human Flap endonuclease 1 (FEN1). Further: nearly all actives have a fitted effect of over 65% in size.
Settings: Recombinant FEN1 flap cleavage, fluorescence, 15 min; series mostly up to 114 µM; activity change, negative = inhibition: at the top concentration
Summary of the method: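 Concentration–response screening of FEN1 (10 nM): 15 min compound preincubation at room temperature, reaction started with 50 nM substrate and read at 0 and 15 min. Corrected, normalized data were fitted by a four-parameter Hill equation.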
On the % scale 0 is the no-effect control and ±100 the full control effect; potency means the concentration at half of the fitted maximal effect.

Flap endonuclease 1 (Homo sapiens), sequence (P39748 whole entry, looked up): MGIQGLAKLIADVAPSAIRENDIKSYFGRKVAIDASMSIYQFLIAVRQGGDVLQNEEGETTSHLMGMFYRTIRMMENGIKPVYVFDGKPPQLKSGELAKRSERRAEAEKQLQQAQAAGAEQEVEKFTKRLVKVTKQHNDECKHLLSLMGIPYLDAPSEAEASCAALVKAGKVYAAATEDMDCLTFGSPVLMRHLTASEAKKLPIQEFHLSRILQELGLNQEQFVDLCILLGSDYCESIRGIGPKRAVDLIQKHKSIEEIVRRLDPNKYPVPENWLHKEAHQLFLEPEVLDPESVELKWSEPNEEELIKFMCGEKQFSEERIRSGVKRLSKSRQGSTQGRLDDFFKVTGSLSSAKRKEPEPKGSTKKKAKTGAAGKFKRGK

Row | Compound | activity change, negative = inhibition [%] | Potency
1 | Cc1ccc(-c2cc(N)n(Cc3cccc(Cl)c3)n2)cc1 | -16.4 | –
2 | O=c1cc(-c2ccccc2)n2c(SCc3ccccc3)nnc2[nH]1 | -5.27 | –
3 | COc1ccc(Cc2nnc(NC(=O)Cc3cccs3)s2)cc1 | – | 56.2 µM (active)
4 | CC1CCCN(C(=O)c2cc(-c3ccco3)nc3ccccc23)C1 (stereo not given) | 3.33 | –
5 | CNCCCOc1cc2nc(N3CCCN(C)CC3)nc(NC3CCN(C)CC3)c2cc1OC | – | 22.4 µM (active)
6 | COc1ccc(Nc2cc(C(=O)NCCCN(C)c3ccccc3)c3ccccc3n2)c(OC)c1 | 1.8 | –
7 | CC1(C)Cc2ccccc2-c2c[nH]c(=O)n21 | 1.92 | –
8 | O=C(c1cnn2c1NC(=C1CC1)C=C2C(F)F)N1CCc2ccccc2C1 | 6.45 | –
9 | COC(=O)c1ccc2c(c1)N(CC(=O)Nc1ccc(C)c(C)c1)C(=O)c1ccccc1S2 | 7.24 | –
10 | O=C(c1ccco1)N(Cc1cccs1)c1ccc(O)cc1 | -3.59 | –
11 | CC(C)(C)OC(=O)N1CCC(c2c(C(=O)NCc3ccccn3)cnn2-c2ccc(F)cc2)CC1 | 17.5 | –
12 | Cc1nc(/N=C(\N)NC(=O)NC2CCCCC2)nc2ccccc12 | -21.2 | –
13 | CCc1ccc(NC(=O)CN2C(=O)C(c3ccccc3)=NC23CCCCCC3)cc1 | -26.4 | –
14 | Cc1ccc(C(=O)O)cc1-c1ccc(/C=C2\SC(=O)N(CC(=O)Nc3ccc4c(c3)OCO4)C2=O)o1 | – | 39.8 µM (active)
15 | Cc1ccc(-c2nn(-c3ccccc3)cc2/C=C2\SC(=S)N(CCCCCC(=O)O)C2=O)o1 | – | 31.6 µM (active)
16 | O=C(NCc1ccccc1)C(=O)NCC(c1ccco1)S(=O)(=O)c1ccc(Cl)cc1 (stereo not given) | 15.8 | –
17 | S=c1[nH]nc(-c2cc(-c3ccccc3)n[nH]2)n1/N=C/c1c2ccccc2cc2ccccc12 | – | 39.8 µM (active)
18 | O=C(CCS(=O)(=O)c1ccccc1)N(Cc1cccnc1)c1nc2c(F)cccc2s1 | -0.704 | –
19 | O=[N+]([O-])c1ccc(/C=C/c2ccc3cccnc3c2)cc1 | -2.17 | –
20 | CCOC(=O)N1CCN(C(=O)CNC(=O)Cc2ccc(Cl)cc2)CC1 | -3.43 | –
21 | O=C(NCCSc1ccccc1)c1ccco1 | -3.87 | –
22 | CC1(C)C=Cc2c(ccc(C(=O)/C=C/c3ccccc3)c2O)O1 | -7.78 | –
23 | CSc1n[nH]c(-c2ccco2)n1 | 7.75 | –
24 | CCOc1nc(NCCN2CCOCC2)nc(Nc2ccc(C)cc2)n1 | -1.38 | –
25 | CC1(C)CC(=O)c2cc(C(=O)NCc3ccccc3)c(=O)[nH]c2C1 | 11.9 | –

Row | Compound | activity change, negative = inhibition [%] | Potency
26 | O=S(=O)(c1cccc(C(F)(F)F)c1)N1CCN(c2nc(-c3cccs3)nc3ccccc23)CC1 | -7.49 | –
27 | CCc1c(C)nc2c(OC)cccc2c1Cl | – | inactive
28 | COc1ccc2c(c1)c(=Cc1ccc(N(C)C)cc1)c1cc(-c3ccccc3)[n+](C)n12 | – | 4.47 µM (active)
29 | CN(Cc1ccccc1)c1ccc(/C=C/c2ccnc3ccccc23)cc1 | -3.17 | –
30 | O=c1[nH]c2ccccc2n2c(-c3ccccc3)nnc12 | – | 79.4 µM (active) and 20 µM (active)
31 | O=C1C[C@H]2C=CCc3cccc(c32)CN1Cc1ccccc1 | -2.58 | –
32 | CN1CCN(/[N+]([O-])=N/Oc2ccc([N+](=O)[O-])cc2[N+](=O)[O-])CC1 | -16.6 | –
33 | CC1(OC(=O)CCc2ccccc2)C(=O)C=C2C=C(c3ccc(C#N)cc3)N(CCc3ccccn3)C=C2C1=O (stereo not given) | 6.95 | –
34 | CN(C(=O)CSc1nc2ccc(NC(=O)COc3ccccc3)cc2s1)c1ccccc1 | 3.32 | –
35 | CN(N=O)c1ccc(C=C2c3ccccc3-c3ccccc32)cc1 | -19.3 | –
36 | O=C(O)c1c(Br)c(Br)c(Br)c(Br)c1C1c2ccc(O)cc2Oc2cc(O)ccc21 | – | 3.98 µM (active)
37 | CCOC(=O)c1ccc(CS(=O)c2ccc(Cl)cc2)o1 (stereo not given) | 2.29 | –
38 | C=CCn1c(=S)[nH]c2scc(-c3ccco3)c2c1=O | – | 39.8 µM (active)
39 | C#CCOCCOCCOCCNc1nc(N2CCN(C(=O)Cn3cc(CCO)nn3)CC2)nc(N2CCN(C(=O)[C@H](CCCCN)n3cc(CCCC)nn3)CC2)n1 | 16.4 | –
40 | Cc1ccc(-c2nnc(Nc3ccc(C(=O)N(C)C)cc3)c3ccccc23)cc1S(N)(=O)=O | -12.6 | –
41 | Oc1ccc(Cl)cc1C1C=C(c2ccc3c(c2)OCO3)NC(c2ccc(F)c(Br)c2)N1 (stereo not given) | -12.7 | –
42 | CCc1cnc2c(c1SCC(=O)c1ccccc1)c(=O)n(C)c(=O)n2C | 7.78 | –
43 | CC(C)(C)OC(=O)N(Cc1ccco1)S(=O)(=O)c1ccccc1Br | -3.86 | –
44 | CC1=NN(c2ccc(Cl)c(C(=O)O)c2)C(=O)/C1=C/c1ccc(-c2ccccc2[N+](=O)[O-])o1 | – | 28.2 µM (active)
45 | CCCCCCC1(C)NC(c2ccc3c(c2)OCO3)=CC(c2ccccc2O)N1 (stereo not given) | -17.3 | –
46 | COc1cccc(OC)c1C(=O)Nc1ccc2c(c1)n(C)c(=O)n2C | 3.61 | –
47 | COc1ccc(CN(Cc2ccccc2)C(=O)c2ccc(O)cc2)cc1COc1ccc(NC(C)=O)cc1 | -4.6 | –
48 | NS(=O)(=O)c1ccc(NC(=O)CSc2nnc3c(n2)[nH]c2ccccc23)cc1 | 11.1 | –
49 | COc1cc(C(=O)Nc2ccc(-n3c(C)nc4ccccc4c3=O)cc2)cc(OC)c1OC | -0.707 | –
50 | O=C(Nc1ccccc1C(F)(F)F)c1nc(S(=O)(=O)Cc2ccccc2F)ncc1Cl | -25 | –
